# Assay results taken from PubChem BioAssay (NCI).
# This is part of a sample that, as a whole, favours compounds with a hit. Of some 83,000 tested, about 20% had one in any assay.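 Percent growth is the endpoint: 0 to 100 indicates growth inhibition (40 means 60% inhibition), 0 means no net growth, and negative values indicate cell death.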 Activity calls are given as the source filed them. The calls were made as follows: active = growth percent below 10; inactive = the rest.
# Experiments:
# Assay in all cases: NCI-60 one-dose screen, 48 h (100 = growth as untreated, 0 = no growth, -100 = all killed)
# Conditions in all cases: 10 µM unless noted
# DU-145 prostate = test system: DU-145 prostate
# K-562 leukemia = test system: K-562 leukemia
# MALME-3M melanoma = test system: MALME-3M melanoma
# MDA-MB-231 breast = test system: MDA-MB-231 breast
# RXF 393 renal = test system: RXF 393 renal
# SF-268 CNS = test system: SF-268 CNS
# SF-295 CNS = test system: SF-295 CNS
# SF-539 CNS = test system: SF-539 CNS
# UACC-257 melanoma = test system: UACC-257 melanoma
# M14 melanoma = test system: M14 melanoma
# HCT-15 colon = test system: HCT-15 colon
# HT29 colon = test system: HT29 colon
# SNB-75 CNS = test system: SNB-75 CNS
# U251 CNS = test system: U251 CNS
# PC-3 prostate = test system: PC-3 prostate
# SK-MEL-5 melanoma = test system: SK-MEL-5 melanoma
# UACC-62 melanoma = test system: UACC-62 melanoma
# LOX IMVI melanoma = test system: LOX IMVI melanoma
# SK-MEL-28 melanoma = test system: SK-MEL-28 melanoma
Compound,growth (DU-145 prostate),growth (K-562 leukemia),growth (MALME-3M melanoma),growth (MDA-MB-231 breast),growth (RXF 393 renal),growth (SF-268 CNS),growth (SF-295 CNS),growth (SF-539 CNS),growth (UACC-257 melanoma),growth (M14 melanoma),growth (HCT-15 colon),growth (HT29 colon),growth (SNB-75 CNS),growth (U251 CNS),growth (PC-3 prostate),growth (SK-MEL-5 melanoma),growth (UACC-62 melanoma),growth (LOX IMVI melanoma),growth (SK-MEL-28 melanoma)
CN1CCN(Cc2ccc(NC(=O)c3[nH]ncc3Nc3ncnc4[nH]ccc34)cc2)CC1,3.78% (active),5.62% (active),-23.3% (active),0.311% (active),-70.2% (active),-6.72% (active),9.36% (active),-65% (active),15.7% (inactive),0.163% (active),15.6% (inactive),1.32% (active),-39.1% (active),7.23% (active),5.02% (active),-25.4% (active),6.54% (active),-67% (active),2.8% (active)
CN1/C(=C\C=C\C2=[N+](C)c3ccccc3C2(C)C)C(C)(C)c2ccccc21,25.2% (inactive),6.42% (active),-9.73% (active),6.24% (active),-12.4% (active),26.4% (inactive),-11.3% (active),5.93% (active),-40% (active),-42.6% (active),8.08% (active),-33.9% (active),-5.88% (active),9.16% (active),2.66% (active),-98.5% (active),-77.3% (active),0.458% (active),-25.4% (active)
Cc1cc(=O)oc2cc(Oc3nc(-c4ccc(Cl)cc4)cn4c(-c5ccc(Cl)cc5)cnc34)ccc12,69.6% (inactive),85.1% (inactive),43.6% (inactive),73.3% (inactive),70.5% (inactive),95.9% (inactive),120% (inactive),91.8% (inactive),88.3% (inactive),64.2% (inactive),63.8% (inactive),47.7% (inactive),91.6% (inactive),88.1% (inactive),87.9% (inactive),84.4% (inactive),99.3% (inactive),84.4% (inactive),38.3% (inactive)
O=C(COc1cccc(/C=C2/Oc3ccccc3C2=O)c1)Nc1nccs1,104% (inactive),43.3% (inactive),-71% (active),66.1% (inactive),2.9% (active),30.3% (inactive),203% (inactive),64.7% (inactive),89.4% (inactive),99.7% (inactive),81.7% (inactive),84.2% (inactive),84.8% (inactive),89.4% (inactive),14.6% (inactive),78.8% (inactive),82.9% (inactive),65.4% (inactive),124% (inactive)
Cn1c2ccccc2c2c3[nH]c(=O)[nH]c(=O)c3c3c4ccccc4n(C)c3c21,29.2% (inactive),56.1% (inactive),20% (inactive),46% (inactive),6.48% (active),32.4% (inactive),69.6% (inactive),39.5% (inactive),78.1% (inactive),31.8% (inactive),24.2% (inactive),14.4% (inactive),-38.4% (active),21.9% (inactive),41.1% (inactive),29.3% (inactive),43% (inactive),22.5% (inactive),27.2% (inactive)
O=c1c(/C=C/c2ccco2)nnc(SCCN2CCOCC2)n1/N=C/c1ccc([N+](=O)[O-])cc1,111% (inactive),93.3% (inactive),95.9% (inactive),103% (inactive),87.6% (inactive),96.5% (inactive),107% (inactive),94% (inactive),94.1% (inactive),99.9% (inactive),99% (inactive),106% (inactive),99.9% (inactive),104% (inactive),96.5% (inactive),91.1% (inactive),96.2% (inactive),106% (inactive),104% (inactive)
O=C1OC2C(I)C3CC2C1C3c1ccccc1 (centres undefined),107% (inactive),104% (inactive),136% (inactive),96.8% (inactive),113% (inactive),106% (inactive),172% (inactive),94.1% (inactive),121% (inactive),101% (inactive),105% (inactive),98.7% (inactive),73.5% (inactive),104% (inactive),93.8% (inactive),108% (inactive),93.1% (inactive),93.4% (inactive),105% (inactive)
CCCCCn1cnc2c(=S)nc[nH]c21,124% (inactive),97.9% (inactive),111% (inactive),131% (inactive),160% (inactive),124% (inactive),119% (inactive),91% (inactive),131% (inactive),120% (inactive),107% (inactive),114% (inactive),90.2% (inactive),110% (inactive),98% (inactive),93.5% (inactive),109% (inactive),107% (inactive),106% (inactive)
Nc1nc(SCc2ccccc2)c2ncn(C3CCCC3)c2n1,101% (inactive),104% (inactive),121% (inactive),106% (inactive),99.5% (inactive),121% (inactive),101% (inactive),91.2% (inactive),129% (inactive),129% (inactive),-58.9% (active),114% (inactive),126% (inactive),-25.9% (active),83.2% (inactive),94% (inactive),81.4% (inactive),3.63% (active),141% (inactive)
Cc1ccc2c(c1)n([O-])c1cc(Cl)ccc1[n+]2=O,101% (inactive),78.8% (inactive),97.8% (inactive),80.9% (inactive),107% (inactive),108% (inactive),109% (inactive),107% (inactive),97.1% (inactive),99% (inactive),119% (inactive),112% (inactive),91.3% (inactive),110% (inactive),93.6% (inactive),107% (inactive),89% (inactive),129% (inactive),133% (inactive)
COc1nc2c(cc1S(=O)(=O)c1ccccc1)CCc1c-2cnn1Cc1ccccc1,83.5% (inactive),38% (inactive),91.3% (inactive),59.1% (inactive),38.8% (inactive),82.2% (inactive),42% (inactive),73.7% (inactive),48.3% (inactive),75.9% (inactive),43.1% (inactive),13.9% (inactive),72.1% (inactive),48.1% (inactive),38.3% (inactive),34.7% (inactive),52% (inactive),65.9% (inactive),92.3% (inactive)
O=C1C[C@H](Sc2nc(-c3ccc(F)cc3)cc(C(F)(F)F)n2)[C@H]2CO[C@@H]1O2,89.9% (inactive),53.3% (inactive),89.1% (inactive),96.2% (inactive),96.6% (inactive),101% (inactive),109% (inactive),103% (inactive),104% (inactive),97.8% (inactive),63.1% (inactive),75.5% (inactive),98.3% (inactive),98.9% (inactive),96.2% (inactive),97.5% (inactive),98.2% (inactive),34.8% (inactive),105% (inactive)
O=C(O)c1cccnc1Br,129% (inactive),109% (inactive),109% (inactive),107% (inactive),121% (inactive),110% (inactive),96.1% (inactive),91.9% (inactive),106% (inactive),99.7% (inactive),97.6% (inactive),109% (inactive),86.2% (inactive),97.9% (inactive),108% (inactive),109% (inactive),96% (inactive),96.6% (inactive),112% (inactive)
O=C1Nc2c(ccc(Cl)c2Cl)/C1=C/c1cc(Br)c(O)c(Br)c1,84.6% (inactive),51.8% (inactive),29.4% (inactive),74.8% (inactive),75.9% (inactive),75.7% (inactive),13.4% (inactive),51.6% (inactive),40% (inactive),33.2% (inactive),52.4% (inactive),56.6% (inactive),70.2% (inactive),66.2% (inactive),59.4% (inactive),23.2% (inactive),26.1% (inactive),59.6% (inactive),58.3% (inactive)
c1ccc(Sc2ncnc3ccccc23)cc1,89.3% (inactive),71.4% (inactive),64.1% (inactive),93% (inactive),83.1% (inactive),70% (inactive),93.7% (inactive),89% (inactive),70.5% (inactive),71% (inactive),75.2% (inactive),88.2% (inactive),73.2% (inactive),87.2% (inactive),83.5% (inactive),66.1% (inactive),66.2% (inactive),67.5% (inactive),85.5% (inactive)
CSc1ncnc2c1ncn2C1CCCO1 (centres undefined),127% (inactive),91.2% (inactive),93.6% (inactive),110% (inactive),131% (inactive),115% (inactive),104% (inactive),103% (inactive),124% (inactive),109% (inactive),103% (inactive),99.7% (inactive),83.2% (inactive),103% (inactive),106% (inactive),107% (inactive),88.5% (inactive),102% (inactive),141% (inactive)
